High-throughput results (PubChem)
CHX counter – counter-screen hit for Shiga toxin inhibitors, cycloheximide | cell reporter, cycloheximide protein synthesis inhibition counterscreen | max response, % | hit rate 12% among 300,000 | AID 2314; in the data active = max response mostly above about 13%, no sharp cut-off; inactive = mostly below about 14%; also: read at 38.3 µM for the half of the compounds with a filed dose
AMA1 RON2 block – AMA1-RON2 (P. falciparum) interaction inhibition; AlphaScreen AMA1-biotinylated RON2 peptide binding; Potency, µM (top dose mostly 58.2 µM), most hits filed as inhibitors; hit rate 0.2% among 360,000; also: nearly all actives have a fitted effect of over 45% in size
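AMA1 (3D7) with his tag at 25 nM final met compounds first, then biotinylated RON2 peptide at 25 nM; detection used donor plus acceptor beads, 10 µg/mL apiece, read by AlphaScreen after 30 min at room temperature.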
SARS PLpro yeast – SARS-CoV PLP inhibition in yeast; S. cerevisiae expressing SARS-CoV PLpro, growth rescue; Potency, µM (titrated, usually from 32.9 µM), most hits filed as activators; hit rate 0.19% among 330,000; calls by dose curve; also: nearly all actives have a fitted effect of over 55% in size
Pf growth 48h – inhibits P. falciparum growth in the first generation, 48 h. P. falciparum luciferase growth in erythrocytes, 48 h. Potency, µM (titrated, usually from 28.7 µM), hits mostly inhibitors. hit rate 5.9% among 310,000
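Read-out is firefly luciferase luminescence from an integrated reporter in P. falciparum, so falling signal marks reduced parasite growth. Infected erythrocytes were at 2% hematocrit and 0.1% parasitemia (final) in Albumax-supplemented RPMI 1640.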
Shiga toxin inh – blocks Shiga toxin action in Vero cells. inhibition, % at 38.7 µM. AID 2315. Vero cells, Shiga toxin protein synthesis inhibition reporter. hit rate 9.2% among 290,000; in the data active = inhibition mostly above about 28%, no sharp cut-off; inactive = mostly below about 43%
Pf growth 96h – inhibits malaria parasite growth, 96 h; hit rate 6.9% among 320,000; Potency, µM (doses to about 28.7 µM), usual class: inhibitors; AID 504834; P. falciparum luciferase reporter growth, 96 h
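Compounds incubated with erythrocytes infected by luciferase-expressing P. falciparum (2% hematocrit, 0.05% parasitemia final) for 96 hours, 37 C in 5% CO2. Growth inhibition scored as decreased luciferase luminescence.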
Large screens that a line does not name were inactive. Hits are enriched below; roughly 19% of the tested compounds scored in any of these assays. Unless noted, calls follow the shape of the dose curve; as a rule, active = well fitted curve in the direction sought with a large enough effect; inconclusive = small, poorly fitted or top-dose-only effect, or another doubt; inactive = no such curve, though single readings can be large; an effect the other way counts as inactive or inconclusive.

CC(=O)c1ccc(S(=O)(=O)NCC(=O)N2CCN(C/C=C/c3ccccc3)CC2)cc1	Pf growth 48h 12µM, Pf growth 96h 12µM (no result: CHX counter, Shiga toxin inh)
COCc1cc(=O)[nH]c(N2CCN(C(=O)c3ccco3)CC2)n1	none
CCn1c2ccc(OC)cc2c2nc3ccccc3nc21	Pf growth 48h inconclusive
C#CCOCCOCCOCCNc1nc(N2CCN(C(=O)CCCCCCCCCCNC(=O)[C@H]([C@@H](C)CC)n3cc(CCCCCN)nn3)CC2)nc(N2CCN(C(=O)CCCCCCCCCCNC(=O)[C@@H]([C@H](C)O)n3cc(C)nn3)CC2)n1	Pf growth 48h 0.47µM, Pf growth 96h 0.37µM (no result: CHX counter, Shiga toxin inh)
COc1ccc(Cl)cc1NC(=O)CN(C)C(=O)c1n[nH]c2ccccc12	none (no result: CHX counter, Shiga toxin inh)
COC(=O)Nc1ccc(S(=O)(=O)N2CCCC(C(=O)N3CCCCCC3)C2)cc1 (stereo not given)	Pf growth 96h inconclusive
CCOCCCNC(=O)c1ccc(OC(C)=O)cc1	none (no result: Pf growth 96h)
CCOC(=O)CSc1nc2cc3c(cc2cc1C#N)OCO3	Shiga toxin inh 182.0
CC(=O)Nc1ccc(N/C=C/C(=O)c2ccccc2)cc1	CHX counter 37, Shiga toxin inh 53
CCN1C(=O)/C(=C/C=C2/SCCN2C)SC1=S	CHX counter 59, Shiga toxin inh 78
O=C(Nc1ccc([N+](=O)[O-])cc1)N1CCCCCC1	CHX counter 40.8, Shiga toxin inh 50.5, Pf growth 96h inconclusive (no result: SARS PLpro yeast)
Cc1cc(C(=O)N2CCCC(N3CCN(c4cccc(C(F)(F)F)c4)CC3)C2)nn1C (stereo not given)	none
COc1ccc(NC(=O)CN2CCN(C3c4ccccc4-c4ccccc43)CC2)c(OC)c1	Pf growth 48h inconclusive
CN(C(=O)CN1C(=O)S/C(=C\c2ccccc2)C1=O)C1CCS(=O)(=O)C1 (stereo not given)	Pf growth 96h 13.1µM
Cc1ccc(C(=O)NC(C)C2CC3CCC2C3)c(C)c1 (stereo not given)	Shiga toxin inh 90
CNc1ccc(C=C2C=Cc3ccccc32)cc1	AMA1 RON2 block 25µM (no result: CHX counter, SARS PLpro yeast, Pf growth 48h, Shiga toxin inh, Pf growth 96h)
COc1cccc2c1OC(=O)CC2c1ccc(C)cc1 (stereo not given)	none (no result: AMA1 RON2 block, SARS PLpro yeast, Pf growth 48h, Pf growth 96h)
CC(C#N)(Cc1ccccc1)Nc1ccccc1 (stereo not given)	none (no result: CHX counter, SARS PLpro yeast, Pf growth 48h, Shiga toxin inh, Pf growth 96h)
Cc1cc(NC(=O)CCc2ccc(C)o2)no1	Pf growth 96h inconclusive
COCC1CCN(C(=O)C2CCN(c3nc(-c4ccccc4)nc4c3CCC4)CC2)C1 (stereo not given)	Pf growth 48h 7.38µM, Pf growth 96h inconclusive
CC(C)(C)c1nnc(NC(=O)c2ccc3c(c2)OCO3)s1	CHX counter 39, Shiga toxin inh 170
COc1ccc(OC)c(CN(CCN2CCOCC2)C(=O)Nc2cccc(Cl)c2)c1	none
Cc1ccc(SC(c2ccc(C)cc2)C(Cn2cncn2)C(=O)c2ccccc2)cc1 (stereo not given)	Pf growth 96h inconclusive (no result: Pf growth 48h)
